GLS inh – blocks human kidney-isoform glutaminase activity; O94925; GLS enzymatic activity, qHTS titration; Potency, µM (doses to about 45.5 µM), for inactives: top-dose activity change, negative = inhibition, hits mostly inhibitors; 410,000 tested, 0.21% active; AID 624170; note: % is set by controls: 0 for no effect and ±100 for the full control effect
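Human kidney-isoform GLS in 45 mM KH2PO4 pH 8.2, 0.02% Tween-20, with compound, started with 1mM L-Glutamine (added stock). Glutamate oxidase/HRP/Amplex red coupled fluorescence read at start and after 30 min at RT.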
Pol iota inh – DNA polymerase iota (human) inhibition; Q9UNA4; Potency, µM (series often up to 115 µM), inactives show at the top dose activity, negative = inhibition, actives largely listed as inhibitors; Pol iota fluorescent replication assay, 10 min; 390,000 tested, 1% active
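Pol iota at 10 nM preincubated 15 min with compounds at room temperature; reaction started with fluorescent substrate, 50 nM final. Fluorescence read kinetically at 0 and 10 min; buffer-only wells as negative control.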
Pol beta inh – blocks human DNA polymerase beta activity | 340,000 tested, 1.3% active | Pol beta primer extension/strand displacement, fluorescence kinetic | AID 485314 | Potency, µM (highest dose often 114 µM), for inactives: at the top dose activity change, negative = inhibition, usual class: inhibitors | P06746; note: % is set by controls: 0 for no effect and ±100 for the full control effect
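Curves were derived by four-parameter Hill fits of normalized qHTS data. The kinetic fluorescent primer-extension read was taken at 0 and 10 min after 50 nM substrate, following a 15 min room-temperature preincubation of 10 nM enzyme with compounds.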
Pol kappa inh – blocks human DNA polymerase kappa activity. Q9UBT6. purified Pol kappa, fluorescent DNA synthesis assay, 10 min. Potency, µM (series often up to 107 µM), for inactives: at the top dose activity, negative = inhibition, most hits filed as inhibitors. 400,000 tested, 0.53% active; note: % is set by controls: 0 for no effect and ±100 for the full control effect
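Kinetic fluorescence readout at 0 and 10 min followed reaction start with substrate at 50 nM final. Beforehand, enzyme (10 nM Pol kappa) stood 15 min with compound at room temperature; buffer-only wells were negative controls.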
Pol eta inh – inhibitors of human DNA polymerase eta. Q9Y253. recombinant Pol eta, fluorescent DNA replication assay. Potency, µM (highest dose often 114 µM), for the others: at the top dose activity change, negative = inhibition, actives largely listed as inhibitors. 390,000 tested, 1.2% active. AID 588591; note: % is set by controls: 0 for no effect and ±100 for the full control effect
Target sequence (Q9Y253 whole entry, looked up): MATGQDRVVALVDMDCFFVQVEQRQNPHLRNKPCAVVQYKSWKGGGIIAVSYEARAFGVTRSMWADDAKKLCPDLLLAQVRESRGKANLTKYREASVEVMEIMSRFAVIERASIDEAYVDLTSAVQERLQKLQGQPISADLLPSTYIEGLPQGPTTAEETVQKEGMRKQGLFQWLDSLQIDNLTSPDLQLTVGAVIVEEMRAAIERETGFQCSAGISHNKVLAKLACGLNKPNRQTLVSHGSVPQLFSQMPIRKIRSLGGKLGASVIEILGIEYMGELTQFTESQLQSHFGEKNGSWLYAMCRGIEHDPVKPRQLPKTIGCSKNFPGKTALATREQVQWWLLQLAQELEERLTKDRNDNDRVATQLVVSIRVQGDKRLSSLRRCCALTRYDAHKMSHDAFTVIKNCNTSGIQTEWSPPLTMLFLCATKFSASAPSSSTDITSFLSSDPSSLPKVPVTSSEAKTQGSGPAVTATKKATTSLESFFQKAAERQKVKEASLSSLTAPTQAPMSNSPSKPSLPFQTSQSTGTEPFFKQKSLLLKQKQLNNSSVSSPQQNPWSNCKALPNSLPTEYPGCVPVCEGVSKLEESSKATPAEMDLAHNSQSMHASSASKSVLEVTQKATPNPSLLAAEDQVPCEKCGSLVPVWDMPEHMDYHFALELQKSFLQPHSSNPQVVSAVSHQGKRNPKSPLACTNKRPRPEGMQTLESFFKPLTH
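Fluorescent replication assay: 50 nM final substrate added after a 15 min room-temperature compound preincubation with 10 nM enzyme. Signal taken at 0 min and again at 10 min.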
KAT2A inh – GCN5L2 (KAT2A) acetyltransferase inhibition. Q92830. GCN5L2 HAT assay, ThioGlo1 CoA-SH fluorescence. Potency, µM (highest dose often 58.9 µM), without a hit: at the highest dose activity change, negative = inhibition, usual class: inhibitors. 390,000 tested, 0.21% active. AID 504327; note: % is set by controls: 0 for no effect and ±100 for the full control effect
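Preincubate 20nM GCN5L2 with compound 15 min, RT → add 50uM ThioGlo1 + 75uM H3(1-25) + 70uM acetyl-CoA → read fluorescence 0 and 20 min. Primary qHTS; fluorescent artifacts likely.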
* hit, by the source's call; ? = inconclusive; . = not tested or not shown; ! = not confirmed by another sample; [ ] = another dose, or the depositor's remark. Sampled rows, rich in hits. Any-hit rate of the full collection: about 2.4%. Calls come from the whole dose curve; as a rule, active = well fitted inhibition curve with a large enough effect; inconclusive = small, poorly fitted or top-dose-only effect, or another doubt; inactive = no such curve, though single readings can be large or run the other way. Potency is the fitted concentration of half-maximal effect.

SMILES	GLS inh	Pol iota inh	Pol beta inh	Pol kappa inh	Pol eta inh	KAT2A inh
C=CCn1c(NC(=O)c2ccccc2Cl)c(C#N)c2nc3ccccc3nc21	1.6%	?	-2.1%	-23.1%	31.6µM*	1.0%
Cc1ccc(NC(=O)CSc2nc3nc(C)cc(C)c3c(=O)[nH]2)cc1	1.2%	1.2%	44.7µM*	-1.2%	?	-17.3%
CC(=O)c1cccc(NC(=O)c2ccc([N+](=O)[O-])o2)c1	4.4%	79.4µM*	.	-21.8%	-14.0%	.
COc1cccc(CN2c3ccc(Br)cc3C(=O)CS2(=O)=O)c1	20.3%	79.4µM*!	.	-3.0%	-0.6%	?
NC(=O)CC(NC(=O)Cc1cccc2ccccc12)c1ccc(NC2CCN(Cc3ccccc3)CC2)c([N+](=O)[O-])c1 (stereo unspecified)	4.6%	-28.0%	50.1µM*	-7.4%	-3.0%	-4.3%
COc1ccc(Cl)cc1NC(=O)c1c(NCc2cccs2)sc2c1CCCC2	-14.3%	-8.2%	?	-9.1%[60.1 µM]	50.1µM*	-1.9%
Nc1ccc(O)c(-c2nc3ccccc3s2)c1	?	?	7.94µM*	?	?	-9.7%
CCN(c1ccc(OC)cc1)S(=O)(=O)c1ccc2[nH]c3c(c2c1)CCCCC3	10.0%	79.4µM*	20.1%	-15.8%	-10.4%	-26.2%
CCc1ccc(OCC(=O)Nc2cc(-c3ccc(C)cc3)no2)cc1	-5.8%	-14.9%	19.6%	11.0%	3.7%	-20.4%
CC(=O)c1c(-c2ccccc2)[nH]c2ccccc12	2.0%	62.9%	38.6%	0.0%	3.5%	-7.8%
O=c1cc(CN2CCN(c3ccccc3)CC2)nc2scc(-c3ccccc3)n12	3.6%	56.2µM*	39.8µM*	-42.5%	-23.2%	-27.0%
COc1cc(O)c2c(=O)c(O)c(-c3ccc(O)c(O)c3)oc2c1	.	.	.	0.947µM*	.	-18.2%
Cc1nn(C)c(Cl)c1S(=O)(=O)N(Cc1ccco1)c1ncnc2nc[nH]c12	.	?	.	-14.5%	.	.
CCCNC1=C(N(C(C)=O)c2cccc(F)c2)C(=O)c2ccccc2C1=O	-7.6%	79.4µM*	18.0%	0.1%	-15.0%	-3.1%
CCOC(=O)c1c(/N=C/c2cccc(C)c2O)sc2c1CCN(C)C2	-0.6%	15.1%	26.0%	-5.6%	-15.8%	30.4%
c1ccc(-c2noc(-c3cccnc3)n2)nc1	-12.2%	11.0%	11.1%	3.7%	-7.9%	-18.7%
Cc1ccc(C(=O)COC(=O)C2C3C=CC(C3)C2C(=O)OCC(=O)c2ccc(C)c(C)c2)cc1C (stereo unspecified)	3.9%	23.5%	20.1%	1.5%	3.6%	0.794µM*
Cc1ccc(-n2nc(C(=O)Nc3ccc(C)c(F)c3)c3c4ccccc4n(C)c3c2=O)cc1	-2.8%	-5.7%	0.4%	-19.2%	.	-0.4%
CCOc1ccccc1NS(=O)(=O)c1ccc2c(c1)CC(C)N2C(=O)C1CCC1 (stereo unspecified)	25.7%	21.1%	2.4%	-23.3%	-12.0%	-16.3%
CCn1c(=NC(=O)c2cccc(N3C(=O)CCC3=O)c2)sc2c(C)ccc(OC)c21	-4.7%	6.1%	33.8%	-7.0%	-4.7%	-25.6%
CCCCCn1c(N)c(-c2nc3ccccc3s2)c2c([N+](=O)[O-])nn(C)c(=O)c21	-3.1%	5.5%	34.0%	-13.6%	-8.0%	0.0%
c1cnc2cc3c(cc2n1)C1CNCC3C1	3.6%[99.4 µM]	.	.	.	.	.
O=C(OCC(=O)c1ccc[nH]1)c1ccc([N+](=O)[O-])cc1	-0.8%	-8.6%	.	-3.9%	1.8%	-1.9%
O=C(Cn1c(=O)c2ccccc2n(CC(=O)Nc2ccc(Cl)cc2)c1=O)NCCc1ccccc1	1.4%	-11.7%	-0.7%	-7.8%	-8.0%	-6.2%
Cc1occc1-c1nnc(SCc2cc(=O)n3cc(Br)ccc3n2)n1C	-9.6%	?	44.7µM*	-44.8%	?	0.0%
SMILES	GLS inh	Pol iota inh	Pol beta inh	Pol kappa inh	Pol eta inh	KAT2A inh
Oc1cc2cc(-c3csc(-c4ccc(F)cc4)n3)cc3c2n1CCC3	.	28.5%	.	-9.0%	.	.
COc1ccc(CNC(=O)C2CCN(Cc3nc(-c4ccc(Cl)cc4)oc3C)CC2)cc1	0.0%	24.5%	-3.0%	-9.6%	-20.3%	0.8%
Brc1ccc2nc(-c3ccco3)c(Cc3ccccc3)n2c1	-1.1%	.	.	.	.	.
CCOc1ccc(NC(=O)CSc2nnc3c(n2)[nH]c2ccc(S(=O)(=O)N4CCCCC4)cc23)cc1	.	-14.6%	.	-37.0%	.	.
Cc1ccc(O)c(N=Cc2sc3ccccc3c2Cl)c1	11.2µM*	189.8%	32.5%	-9.0%	-18.7%	-2.0%
CCOc1ccc(N=Cc2c(C)[nH]n(-c3nc4ccccc4[nH]3)c2=O)cc1	5.4%	5.2%	22.4µM*	?	15.8µM*	-24.7%
COc1cc(C)ccc1OCCOc1cc(C)ccc1Cl	6.5%	4.9%	12.6µM*	-8.4%	-26.8%	?
CCc1sc(C(C2C(=O)CC(C)(C)CC2=O)C2C(=O)CC(C)(C)CC2=O)cc1[N+](=O)[O-]	7.08µM*	?	?	-11.6%	?	-3.2%
Cc1csc(NC(=O)C2COc3ccccc3O2)n1 (stereo unspecified)	1.1%	-0.6%	1.3%	2.2%	-9.3%	3.1%
CCOc1ccccc1NC(=O)C(C)Sc1nc(-c2ccccc2)c(C#N)c(=O)[nH]1 (stereo unspecified)	1.8%	-25.1%	3.5%	-9.7%	3.0%	-14.4%
COc1cc(/C=C/CO)ccc1O[C@@H]1O[C@H](CO)[C@@H](O)[C@H](O)[C@H]1O	-4.6%	27.9%	.	23.4%	-3.4%	.
CCOC(=O)C1CCCN(C(=O)c2ccc(CS(=O)(=O)c3ccc(C)cc3)o2)C1 (stereo unspecified)	-24.3%	31.6µM*	?	-41.1%	17.8µM*	-6.6%
O=C1CCCc2[nH]c(=O)c(C(=O)NCc3ccccc3)cc21	.	6.8%	.	-5.3%	.	.
O=C(Cc1ccccc1Nc1c(Cl)cccc1Cl)OCO/N=[N+](\[O-])N1CCCC1	.	?	.	-15.1%	.	.
Cc1cccn2c(=O)c3cc(C(=O)NCCc4ccccc4)sc3nc12	0.4%	?	14.1µM*	-23.9%	?	-4.3%
O=C(CN1C(=O)CC(c2ccco2)Sc2ccccc21)Nc1ccccc1F (stereo unspecified)	2.0%	44.7µM*	-18.2%	-21.0%	?	-6.0%
CCc1cccc(NC(=O)C2CCCN(S(=O)(=O)c3cccs3)C2)c1 (stereo unspecified)	-22.8%	79.4µM*!	37.5%	-28.6%	-16.1%	-24.3%
COc1cc2c(cc1OC)C(COc1ccc3c(C)cc(=O)oc3c1)N(C(=O)Cc1ccccc1)CC2 (stereo unspecified)	-0.5%	14.1%	8.4%	6.8%	-13.1%	-0.5%
COc1ccc2c(c1)Cc1sc(NC(=O)c3ccccc3)nc1-2	23.8%	15.8µM*	6.7%	-11.5%	15.8%	-0.4%
Cc1ccc(-n2ccc(=O)c(C(=O)Nc3ccc(S(=O)(=O)Nc4nccs4)cc3)n2)cc1	7.3%	35.5%	?	-9.6%	79.4µM*	-14.4%
CCN1CCN(C(=O)N[C@H](C(=O)N[C@@H]2C(=O)N3[C@@H](C(=O)O)C(C)(C)S[C@@H]23)c2ccccc2)C(=O)C1=O	25.1µM*	.	.	.	.	.

Bioassay records: PubChem, National Center for Advancing Translational Sciences (NCATS)
